# Compound activity from PubChem BioAssay.
# IL1B secr inh = blocks inflammasome-driven IL-1 beta release; THP-1 LPS/ATP IL-1B secretion, AlphaLISA, 16 h; stronger effect = lower value; activity change, % at 57.5 µM; 4.7% of 360,000 active; AID 743279; in the data active = activity change below about -50%; inconclusive = mostly about -30% to -49%; note: % is set by controls: 0 for no effect and ±100 for the full control effect
#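 THP-1 cells pretreated 1 hr with compounds (up to 57.5 uM final), then stimulated with LPS (250 ng/mL final) plus ATP (1.25 mM final); secreted IL-1B measured by AlphaLISA after 16 hr, decreased signal indicating inhibition.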
# DT40 TDP1 no CPT = qHTS for Inhibitors of human tyrosyl-DNA phosphodiesterase 1 (TDP1): qHTS in cells in absence of CPT; DT40 Tdp1-/- hTDP1 cells, no CPT, ATP luminescence, 48 h; Potency, µM (series often up to 46.2 µM), inactives show at the top dose activity change, negative = growth inhibition, most hits filed as inhibitors; 15% of 420,000 active; AID 686978, 2013; note: potency is the fitted concentration of half-maximal effect; % is set by controls: 0 for no effect and ±100 for the full control effect; nearly all actives have a fitted effect of over 55% in size
#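 Growth of hTDP1-complemented DT40 Tdp1-knockout cells is measured by ATP luminescence after at least 48 hr compound exposure at 37 °C, with DMSO substituting for the 20 nM CPT used in the parallel screen.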
# TDP1 inh = TDP1 (human) enzyme inhibition | Q9NUW8 | recombinant TDP1, AlphaScreen DNA substrate cleavage | Potency, µM (top dose mostly 130 µM), inactives show at the highest dose activity change, negative = inhibition, actives largely listed as inhibitors | 0.28% of 350,000 active; note: potency is the fitted concentration of half-maximal effect; % is set by controls: 0 for no effect and ±100 for the full control effect; nearly all actives have a fitted effect of over 40% in size
# Target sequence (Q9NUW8 whole entry, looked up): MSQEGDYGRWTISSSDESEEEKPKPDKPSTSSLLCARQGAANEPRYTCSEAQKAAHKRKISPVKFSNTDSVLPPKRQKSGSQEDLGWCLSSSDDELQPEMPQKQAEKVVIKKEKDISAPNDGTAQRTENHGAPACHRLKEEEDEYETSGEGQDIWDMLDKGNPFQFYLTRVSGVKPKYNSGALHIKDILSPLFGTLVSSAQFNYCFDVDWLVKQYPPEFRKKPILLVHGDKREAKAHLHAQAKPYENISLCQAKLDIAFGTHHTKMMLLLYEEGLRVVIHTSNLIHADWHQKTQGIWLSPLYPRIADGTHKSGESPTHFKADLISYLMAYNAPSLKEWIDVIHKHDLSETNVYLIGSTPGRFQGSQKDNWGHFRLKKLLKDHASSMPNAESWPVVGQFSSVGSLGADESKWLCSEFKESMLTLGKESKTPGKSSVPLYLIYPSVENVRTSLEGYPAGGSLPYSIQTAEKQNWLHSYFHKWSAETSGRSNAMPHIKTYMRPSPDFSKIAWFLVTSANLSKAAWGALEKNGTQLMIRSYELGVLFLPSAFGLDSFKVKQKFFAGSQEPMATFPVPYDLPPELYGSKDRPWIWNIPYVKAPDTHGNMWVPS
#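 Here, a 5' biotin and 3' phosphotyrosine-FITC DNA oligonucleotide reports Tdp1 activity: intact substrate bridges AlphaScreen beads, while cleavage leaves a 3' phosphate and drops signal. All incubations at room temperature.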
# DT40 TDP1 CPT = growth inhibition of DT40 Tdp1-/-;hTDP1 cells with camptothecin (screen for TDP1 inhibitors) | AID 686979 | 12% of 420,000 active | chicken DT40 Tdp1-/-;hTDP1 cells + 20 nM CPT, ATP luminescence, 48 h | Potency, µM (titrated, usually from 46.2 µM), without a hit: top-dose activity change, negative = growth inhibition, usual class: inhibitors; note: potency is the fitted concentration of half-maximal effect; % is set by controls: 0 for no effect and ±100 for the full control effect; nearly all actives have a fitted effect of over 55% in size
#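 Chicken DT40 Tdp1-/- cells complemented with human TDP1, 400 cells/well, exposed to compounds plus 20 nM camptothecin for at least 48 h at 37 C; viability read as ATP content by CellTiter-Glo luminescence.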
# TGFb inhibitor = inhibitors of TGF-b signaling; HepG2 CAGA-GFP TGF-b/SMAD3 reporter, GFP fluorescence, 18 h; TGF-beta stimulated, 500 pg/mL final; AID 588855; Potency, µM (titrated, usually from 46.1 µM), inactives show top-dose activity, negative = inhibition, usual class: inhibitors; 1.2% of 410,000 active; note: potency is the fitted concentration of half-maximal effect; % is set by controls: 0 for no effect and ±100 for the full control effect; nearly all actives have a fitted effect of over 65% in size
#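 Smad-responsive CAGA-GFP expression was quantified in HEPG2 cells exposed to compounds and 500 pg/mL final TGF-beta for 18 h at 37 degrees C; unstimulated wells defined full inhibition.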
# HepG2 tox = HepG2 cytotoxicity, counter-screen for TGF-b inhibitors | HepG2 CAGA-GFP viability, ATP luminescence, 18 h | Potency, µM (top dose mostly 46.1 µM), inactives show at the highest dose activity change, negative = cytotoxicity, actives largely listed as cytotoxic | 0.76% of 410,000 active | AID 588856; note: potency is the fitted concentration of half-maximal effect
#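 HepG2 CAGA-GFP cells (1000/well, DMEM with 1% FBS) received compound, then TGF-beta at 500 pg/mL final, and were incubated 18 hours at 37 degrees C. Viability was read by CellTiter-Glo luminescence. Media-only wells were set as complete cell-killing and DMSO as no toxicity.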
# Starred values were filed as active, the others as inactive; ? = inconclusive; · = not tested or not shown; [ ] = remark or other dose. Hits are enriched below; roughly 19% of the tested compounds scored in any of these assays. Unless noted, calls come from the whole dose curve; as a rule, active = well fitted curve in the direction sought with a large enough effect; inconclusive = small, poorly fitted or top-dose-only effect, or another doubt; inactive = no such curve, though single readings can be large; an effect the other way counts as inactive or inconclusive.
SMILES,IL1B secr inh,DT40 TDP1 no CPT,TDP1 inh,DT40 TDP1 CPT,TGFb inhibitor,HepG2 tox
Cc1ccc2c(c1)N(Cc1ccccc1)C(=O)C(C)O2 (configuration not stated),61,-27%,·,-23%,-1%,-12%
COc1ccc(-c2noc(CCC(=O)NCCCN3CCC(Cc4ccccc4)CC3)n2)cc1,-64*,15µM*,1%,15µM*,?,-57%
COc1cccc(NC(=O)c2ccc(C(=O)c3ccccc3)o2)c1,?,18µM*,3%,?,-29%,-12%
CCC(C)C(=O)OC1CC(O)C=C2C=CC(C)C(CCC(O)CC(O)CC(=O)O)C21 (configuration not stated),·,·,8%[56.1 µM],·,·,·
CCOC(=O)C1=C[C@@H](C2CCCC2)N(S(=O)(=O)c2ccc([N+](=O)[O-])cc2)[C@H]1c1ccccc1,24,12µM*,·,21µM*,?,-22%
CCOC(=O)c1ccc(CN(Cc2ccc(C)cc2)S(=O)(=O)c2cccc([N+](=O)[O-])c2)cc1,23,?,3%,4%,2%,-19%
CN(C)c1ccc(CN(CC2CCCO2)C(=O)c2cc3ccccc3o2)cc1 (configuration not stated),-23,?,12%,18µM*,-3%,-61%
Cc1nn(Cc2ccccc2Cl)c(C)c1NC(=O)c1nc2ncccn2n1,9,13µM*,2%[56.1 µM],13µM*,21%,8%
CCNC(=S)Nc1ccc(-c2nc3ccccc3[nH]2)cc1,-10,?,8%,6%,3%,-4%
CC1CCN(c2ncnc3c2nnn3C)CC1,·,-15%,3%,-20%,-20%,3%
CCc1ccc(NC(=S)/N=C(\N)Nc2nc(C)c3cc(CC)ccc3n2)cc1,-64*,?,0%,?,?,-4%
COc1cc(OC)cc(-c2nc3nc(C)c(CCC(=O)Nc4ccc(C)cc4C)c(C)n3n2)c1,·,-26%,2%,4%,-14%,3%
CCOc1ccc(CCNC(=O)CCN2N=C(c3ccc(OC)cc3)CCC2=O)cc1OCC,·,?,-3%,?,?,-24%
COc1ccccc1N1CCN(C(=O)CSc2nc(-c3ccc(C(C)C)cc3)no2)CC1,·,6.5µM*,-3%,23µM*,?,-25%
CCCC#Cc1ccc2c(c1)O[C@H](CN(C)S(=O)(=O)c1cccc(OC)c1)[C@H](C)CN([C@H](C)CO)S2(=O)=O,-16,16µM*,·,15µM*,?,-19%
COC(=O)c1ccccc1Nc1ccnc(Cl)n1,6,-13%,·,-7%,0%,20µM*
CC1CCCN(C(=O)COC(=O)Cc2c(F)cccc2Cl)C1 (configuration not stated),-1,-17%,10%,-7%,5%,-2%
O=C(NC(=S)Nc1cccc(NC(=S)NC(=O)c2ccccc2)c1)c1ccccc1,32,10µM*,·,9.2µM*,-7%,-13%
O=C(Cc1c(F)cccc1Cl)Nc1cc(S(=O)(=O)N2CCCCC2)ccc1N1CCOCC1,-16,16µM*,6%,?,-21%,-10%
CSc1nnc(C)c(/C=C/Nc2ccc(C)cc2)n1,-1,18µM*,1%,-15%,9%,-75%
COc1ccc(OC)c(/C=N/NC(=O)c2ccc(Cn3cc([N+](=O)[O-])cn3)o2)c1,7,8%,3%,5%,-2%,5%
COc1ccc(-c2noc(COc3cc(C)ccc3C)n2)cc1OC,·,?,·,?,-23%,-2%
O=c1c2sc(-c3ccccc3)cc2nc2n1CCC2,?,-23%,10%[56.1 µM],-38%,-6%,-31%
CC[C@H](C)[C@H](NC(=O)[C@H](CCC(=O)O)NC(=O)[C@H](CO)NC(=O)[C@@H](NC(=O)[C@@H](N)CO)C(C)C)C(=O)N[C@@H](CCC(N)=O)C(=O)N[C@@H](CC(C)C)C(=O)N[C@@H](CCSC)C(=O)N[C@@H](Cc1cnc[nH]1)C(=O)N[C@@H](CC(N)=O)C(=O)N[C@@H](CC(C)C)C(=O)NCC(=O)N[C@@H](CCCCN)C(=O)N[C@@H](Cc1cnc[nH]1)C(=O)N[C@@H](CC(C)C)C(=O)N[C@@H](CC(N)=O)C(=O)N[C@@H](CO)C(=O)N[C@@H](CCSC)C(=O)N[C@@H](CCC(=O)O)C(=O)N[C@@H](CCCNC(=N)N)C(=O)N[C@H](C(=O)N[C@@H](CCC(=O)O)C(=O)N[C@@H](Cc1c[nH]c2ccccc12)C(=O)N[C@@H](CC(C)C)C(=O)N[C@@H](CCCNC(=N)N)C(=O)N[C@@H](CCCCN)C(=O)N[C@@H](CCCCN)C(=O)N[C@@H](CC(C)C)C(=O)N[C@@H](CCC(N)=O)C(=O)N[C@@H](CC(=O)O)C(=O)N[C@H](C(=O)N[C@@H](Cc1cnc[nH]1)C(=O)N[C@@H](CC(N)=O)C(=O)N[C@@H](Cc1ccccc1)C(=O)N[C@H](C(=O)N[C@@H](C)C(=O)N[C@@H](CC(C)C)C(=O)NCC(=O)O)C(C)C)C(C)C)C(C)C,·,·,20%,·,·,·
C[n+]1ccc(/C=C/c2ccc3c(c2)OCO3)c2ccccc21,·,-14%,·,2%,-23%,-31%
SMILES,IL1B secr inh,DT40 TDP1 no CPT,TDP1 inh,DT40 TDP1 CPT,TGFb inhibitor,HepG2 tox
COc1cccc(C2c3cc4c(cc3OC(C)(N3CCCC3)C2C)OCO4)c1O (configuration not stated),-66*,10µM*,·,13µM*,?,-7%
COc1ccc([C@H]2/C=C\CN(C(=O)[C@H](Cc3ccccc3)NC(=O)OCC3c4ccccc4-c4ccccc43)CC(=O)N2Cc2ccc(F)cc2)cc1,-26,?,·,21µM*,-2%,-25%
COc1cc(CNc2ccc(N3CCN(C(C)=O)CC3)cc2)ccc1OCc1ccc(F)cc1,-19,16µM*,10%,?,?,-16%
COc1ccc(-c2cn3nc(SCC(=O)Nc4ccccc4F)ccc3n2)cc1,·,?,3%,?,-20%,-20%
Cn1nnnc1SCCNCc1ccccc1OCc1ccccc1F,·,?,6%,18µM*,0%,-22%
O=C(c1ccccc1)C(CN1CCCCC1)c1ccccc1 (configuration not stated),-102*,2.1µM*,·,1.8µM*,?,-94%
O=C(CCCCn1c(=O)[nH]c2ccsc2c1=O)N1CCN(c2cccc(C(F)(F)F)c2)CC1,·,9.2µM*,6%,12µM*,10µM*,-49%
COCCN(C(=O)c1ccco1)c1nc(-c2ccc(OC)cc2)cs1,24,16µM*,·,26µM*,9%,-4%
Cc1ccc(Nc2nnc(SCC(=O)NC3CC3)s2)cc1,12,15%,1%,-1%,4%,3%
O=C(CSc1nnc(N2CCCC2)n1-c1cccc(Cl)c1)N1CCN(c2ccccn2)CC1,-24,21µM*,·,?,-12%,-23%
Cc1cccc(/C=C2\Sc3ccc(C(=O)NCC4CCCO4)cc3N(C)C2=O)c1 (configuration not stated),-9,?,6%,13%,-4%,-39%
CNc1ccccc1C(C)(C)c1cc(-c2cccc(OC)c2)no1,7,5.2µM*,2%,4.6µM*,-6%,-27%
